# High-throughput results as filed in PubChem.
# D1 PAM = potentiators of human D1 dopamine receptor; P21728; potentiation, % at 10 µM; actives 0.036% (n = 360,000); AID 504651; HEK293 TREx D1 cells, calcium flux, dopamine EC20 potentiation; in the data active means potentiation above about 30%; further: 0% is about no effect
# Target sequence (P21728 whole entry, looked up): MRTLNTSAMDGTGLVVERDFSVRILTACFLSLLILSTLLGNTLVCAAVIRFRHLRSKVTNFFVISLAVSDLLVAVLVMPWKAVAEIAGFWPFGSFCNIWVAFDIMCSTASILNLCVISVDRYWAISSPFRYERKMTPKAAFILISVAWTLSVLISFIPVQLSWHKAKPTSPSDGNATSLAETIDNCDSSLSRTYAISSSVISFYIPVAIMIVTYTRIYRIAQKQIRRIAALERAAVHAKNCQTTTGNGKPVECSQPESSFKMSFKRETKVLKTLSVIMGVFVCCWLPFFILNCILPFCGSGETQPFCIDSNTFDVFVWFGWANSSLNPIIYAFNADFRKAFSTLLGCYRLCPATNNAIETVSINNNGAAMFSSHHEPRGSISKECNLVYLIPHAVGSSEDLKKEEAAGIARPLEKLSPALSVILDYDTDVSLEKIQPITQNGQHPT
# TRHR enhancer = allosteric enhancers of human TRH receptor. P34981. TRHR cells, fluo-8 calcium fluorescence, EC20 TRH enhancement. enhancement, % at 2 µM. actives 0.66% (n = 360,000); in the data active means enhancement above about 30%; further: 0% is about no effect
#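 Enhancer read-out: after compound pinning and an initial kinetic agonist-mode read, an EC20 of TRH (10 nM final) was injected and fluo-8 calcium signal (Ex 480/Em 530) followed at 1 s/cycle for 100 cycles in TRHR-expressing cells.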
# D1 antagonist = human D1 dopamine receptor antagonism | P21728 | HEK293 TREx D1 cells, calcium flux, dopamine EC80; stronger effect = lower value | activity change, negative = inhibition, % at 10 µM | actives 3.2% (n = 360,000); in the data active means activity change below about -30%; further: on the % scale 0 is the no-effect control and ±100 the full control effect
#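 Tetracycline-induced HEK293 T-REx cells with force-coupled D1 receptor were loaded with a no-wash calcium dye. Compound was added after a 10 s baseline and read kinetically for 180 s; EC80 dopamine was then added and calcium flux followed another 180 s.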
# D1 agonist = human D1 receptor agonism. P21728. HEK293 T-REx D1 cells, calcium flux, agonist mode. activation, % at 2 µM. actives 1% (n = 360,000). AID 504660; further: 0% is about no effect
#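 Inducible HEK293 T-REx D1 cells, force-coupled to calcium signalling, were plated at 4000 cells/well with tetracycline and held overnight at 30 C. After no-wash calcium dye loading, compound-evoked calcium rise over 180 s flagged agonists.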
# TRHR agonist = activates the human TRH receptor; P34981; TRHR cells, calcium flux fluo-8, FDSS agonist mode; activation, % at 2 µM; actives 0.18% (n = 360,000); further: 0% is about no effect
#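 Read-out: compound-evoked intracellular calcium rise in TRHR cells, fluo-8 dye, kinetic FDSS fluorescence at 1 s/cycle following a 10-cycle baseline. Cells cultured overnight before dye loading (30 min–1.5 h, RT).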
# Active calls of the source: *; x = no result shown. Shown are actives, neighbours in structure and some others; about 4.6% of the full set was active somewhere. Unless noted, no stated cut-off is given here; in the data, active means activation above about 30%; inactive means the rest.
SMILES,D1 PAM,TRHR enhancer,D1 antagonist,D1 agonist,TRHR agonist
CCN(Cc1ccccc1)C(=O)COC(=O)c1cc(S(=O)(=O)Nc2c(C)n(C)n(-c3ccccc3)c2=O)ccc1C,-7,9,-2,2,-1
O=C(Nc1sc2c(c1C(=O)NCc1cccnc1)CCCC2)c1ccco1,4,3,-32*,2,0
Cc1ccc(NC(=O)CCCCCN2C(=O)c3ccccc3C2=O)nc1,-9,2,-32*,1,0
Cc1ccc(S(=O)(=O)N2CCN(CC(=O)N/N=C\C(Cl)=C\c3ccccc3)CC2)cc1,-4,-1,-2,2,-1
COc1ccc(C(CNC(=O)c2cccc(S(=O)(=O)Nc3ccc(F)cc3)c2)N(C)C)cc1 (stereo not given),-6,33*,-23,44*,0
O=C(NCCc1cccc(Cl)c1)c1cccc([N+](=O)[O-])c1,-4,-3,-42*,4,-2
COc1ccc2oc(C(=O)NCCN3CCOCC3)c(C)c2c1OC,-1,34*,20,0,1
COc1ccccc1Cn1c(=S)[nH]c2ccccc2c1=O,0,9,3,4,4
O=C(NCc1ccncc1)c1cc(F)c(F)cc1Cl,-4,-2,-40*,0,0
COC(=O)C1=C(C)N(Cc2ccccc2)C(=NCCc2c[nH]c3ccccc23)N[C@H]1c1cccc(C(F)(F)F)c1,-4,2,6,12,1
O=C(/C=C/c1ccco1)c1ccc(NC(=O)C23CC4CC(CC(C4)C2)C3)cc1,-1,-2,9,2,0
Nn1c(SCC(=O)Nc2ccc(F)c(F)c2)nnc1C1CCCCC1,-6,-2,-53*,4,0
COc1ccc(Cl)cc1NC(=O)COC(=O)CCCN1C(=O)c2ccccc2C1=O,-1,2,-33*,6,0
CCC(C)(C)NC(=O)C1CCC(CNS(=O)(=O)c2cccc3nsnc23)CC1 (stereo not given),0,-4,-40*,6,0
Cc1cccnc1NC(=O)c1cccc(S(=O)(=O)N2CCCC2)c1,-8,-4,-12,2,0
CC(C)C[C@H]1CN=C(Nc2ccccc2)N1CC1CCC(C(C)(C)C)CC1 (stereo not given in full),3,21,21,70*,0
CCOc1ccccc1Nc1ncnc2c1cnn2-c1ccc(C)cc1,1,-6,-41*,-3,0
Cc1cc2ccccc2c(=O)n1CC(=O)Nc1ccc2c(c1)OCCO2,-2,31*,-3,1,0
O=C(Cc1cccs1)N=Nc1c(O)[nH]c2ccc(Br)cc12,0,1,6,2,0
CCCN1C(=O)C(=O)N(CC(=O)c2cc(C)n(C3CC3)c2C)C1=O,-5,-7,-4,0,0
Cc1cc(C)c2c(C)c(C(=O)NCc3ccncc3)oc2c1,-5,-2,-44*,-1,-1
COc1cc(CNCc2ccc(OC)c(OC)c2OC)cc(OC)c1,-12,-4,-15,6,0
COc1ccc(CN2CCN(C(=O)c3ccc(S(=O)(=O)N4CCCCCC4)cc3)CC2)cc1F,0,-7,-24,8,0
CC(C)(C)NC(=O)CSc1nnnn1C(C)(C)C,-10,-3,-38*,4,0
CCc1ccc(NCc2cc3cc(OC)c(OC)cc3n(CC(=O)Nc3ccc(F)cc3)c2=O)cc1,-3,-5,6,7,4
SMILES,D1 PAM,TRHR enhancer,D1 antagonist,D1 agonist,TRHR agonist
OCCNCc1ccc(OCc2ccc(Cl)cc2Cl)cc1,-4,10,4,30,2
CN1CCN(/C=N/c2sc3c(c2C#N)CCCCC3)CC1,-5,1,-1,5,-1
CCCCCCNC(=O)CC(c1ccccc1)c1cc(Br)ccc1O (stereo not given),-2,8,14,7,0
Cc1ccc(CNC(=O)c2cccc(-n3cnnn3)c2)cc1,-1,30*,15,0,0
Cn1c(-c2c(N)n(CCCc3ccccc3)c3nc4ccccc4nc23)nc2ccccc21,-5,0,3,52*,-1
CC1(NC(=O)c2cccc(S(=O)(=O)N3CCN(c4ccccc4)CC3)c2)CCS(=O)(=O)C1 (stereo not given),9,1,15,-2,0
COc1ccc(S(=O)(=O)N2CCCCC2)cc1NC(=O)c1cccs1,-2,-3,-15,3,0
CCc1cc2c(SCc3ccc(C(=O)OC)o3)ncnc2s1,-2,-2,-32*,2,0
COC(=O)c1cc(=O)n(CCc2ccccc2)c(=Nc2ccc(F)cc2)s1,4,10,-16,0,2
O=C(CNc1ccc2c(c1)OCO2)N/N=C\c1cn(Cc2ccc(F)cc2)c2ccccc12,-4,3,-41*,3,-2
COc1ccc(Cn2c(=O)c3oc4ccccc4c3n(Cc3cccc(F)c3)c2=O)cc1,-6,0,6,9,0
Cc1cccc(Oc2ccc(NC(=O)C3=CC=CN4CCS(=O)(=O)N=C34)cc2)c1,-9,-4,-36*,13,0
CCN(c1ccccc1)S(=O)(=O)c1cccc(C(=O)NCc2cccnc2)c1,4,10,2,8,-1
COc1ccc(-c2csc(NC(=S)NC(=O)c3cc4ccccc4o3)n2)cc1Br,2,-1,5,5,0
FC(F)(F)c1cccc(NC(=S)NCc2ccc(Cl)cc2)c1,-8,-2,-51*,24,3
COc1ccc(CNCc2ccncc2)c(OC)c1,4,-5,-10,6,1
Cc1cc(C(C)(C)C)cc(S(=O)(=O)Nc2cccc(C(=O)O)c2)c1C,-8,-2,-18,1,0
CC(C)CNc1cc(NC2CCCCC2)c2c3c(onc13)-c1ccccc1C2=O,3,-1,-5,1,0
CCCCc1ccc(NC(=O)c2ccc(=O)n(Cc3cccc(C)c3)c2)cc1,-4,-1,5,8,1
O=C(c1cc2ccccc2o1)N(Cc1nnc(-c2ccccc2Cl)o1)C1CC1,-1,-2,3,4,0
CCOC(=O)c1sc(N(Cc2ccccc2)C(=O)CCl)nc1C,-4,-2,-1,8,0
CCn1c(C)c(C)c2cc(C(=O)N3CCN(c4ccccc4)CC3)ccc21,2,5,-2,5,1
CC(C)c1ccc(NC(=S)NN2CCN(C)CC2)cc1,-7,1,x,3,1
O=C(Cn1cc(C(=O)c2ccccc2)c(=O)c2cc3c(cc21)OCCO3)Nc1ccc(F)c(F)c1,-2,-4,22,6,-2
CCOC(=O)CN(C(=O)CNC(=O)c1ccco1)C(C(=O)NC1CCCCC1)c1cccnc1 (stereo not given),10,3,7,-2,1
C=CCN1C(=O)C2(NC(=O)c3ccccc3N2)c2ccccc21 (stereo not given),-1,20,8,1,1
